Compound activity: PubChem, Milwaukee Institute for Drug Discovery
In the library only some 6.8% were active in any assay of this set; here they are far more common.
Cy5 interf NS3h: Cy5 fluorescence quenchers or enhancers, artefact control for HCV NS3 helicase inhibitor project, biochemical, ChemBridge library, Cy5 readout; Cy5-dT15 DNA with NS3h, fluorescence interference; actives lie on both sides; signal over control mean, under 1 quenches; fluorescence interference ratio at 100 µM; 16,000 tested, 6% active;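 active = compound fluorescence over control fluorescence at most 0.8, a quencher, or at least a set upper limit, an enhancer; inactive = ratio between 0.8 and the set upper limit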
NS3h inh CB: HCV NS3 helicase inhibitors, primary screen, biochemical, fluorescence polarization, ChemBridge library; Hepatitis C virus NS3 helicase; NS3h Cy5-dT15 DNA binding; inhibition, % at 100 µM; 16,000 tested, 1.6% active; AID 687043, 2013;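 active = inhibition above the average over every tested compound plus 3 SD, cut at about 40% in these data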
Starred values were filed as active, the others as inactive.

SMILES	Cy5 interf NS3h	NS3h inh CB
Cc1ccccc1C(=O)Nc1cc(C(N)=O)c(Cl)cc1Cl	1	-6
Cc1cc(OCC(=O)Nc2c(C(C)C)cccc2C(C)C)cc(C)c1Cl	1	2
O=c1c2c(nc3cc(-c4cccs4)[nH]n13)CCC2	1	6
CCc1c(C#N)c(N)nc(SCC(=O)c2ccc(-c3ccccc3)cc2)c1C#N	1	3
CCOC(=O)C1=C(O)/C(=C/c2cccc(Br)c2)SC1=Nc1ccccc1	0.66*	18
O=C1C2CCCCC2C(=O)N1c1nc2ccccc2s1 (stereo unspecified)	0.85	-6
CCC1=NN(C(=O)c2ccccc2)C(O)(c2ccc(Br)cc2)C1 (stereo unspecified)	0.76*	10
Cc1ccc(OCC(=O)NCc2ccc3c(c2)OCO3)cc1	1	5
COc1ccc(C)cc1NC(=O)Cc1ccccc1[N+](=O)[O-]	1.1	12
CC(=O)Nc1ccc(NC(=O)CCC(=O)O)cc1	0.63*	-1
O=C(O)CCCCCN=C1CCCc2ccccc2N1	1.1	-3
O=[N+]([O-])c1cc(S(=O)(=O)Nc2ccc(Cl)cc2)ccc1Cl	0.96	13
COc1ccccc1NC(=O)CSc1nsc(SCC(=O)Nc2ccccc2OC)n1	0.9	1
O=C(CSCC(=O)Nc1ccc([N+](=O)[O-])cc1)Nc1ccccc1	0.62*	6
Cc1ccc(C)c(NC(=O)c2ccc([N+](=O)[O-])cc2)c1	0.69*	8
O=C1NC(c2ccccc2OCc2ccccc2)Nc2ccccc21 (stereo unspecified)	0.97	24
CCCCP(=O)(CCCC)CCP(=O)(CCCC)CCCC	1	-3
CC(C(=O)O)N1C(=O)/C(=C/c2ccccc2)SC1=S (stereo unspecified)	1.2*	2
CCC1=NN(C(=O)c2cccc(C)c2O)C(O)(c2ccc(Br)cc2)C1 (stereo unspecified)	0.77*	-6
CCOc1ccccc1NC(=O)c1c(NC(=O)Cc2ccccc2)sc2c1CCCCC2	1.1	6
CN1CCN(c2ccc([N+](=O)[O-])c(NCc3ccc(Cl)cc3)c2)CC1	0.96	15
CC(=O)c1ccc(NC(=O)c2cc3nc(-c4ccc(Br)cc4)cc(C(F)(F)F)n3n2)cc1	0.78*	10
CC(N=C(NS(=O)(=O)c1ccccc1)c1ccccc1)C(=O)O (stereo unspecified)	1	-15
COc1ccccc1N1C(=O)NC(=O)/C(=C\c2ccc(Br)cc2)C1=O	0.92	19
O=C(COc1cccc2ccccc12)NCC1CCCO1 (stereo unspecified)	0.77*	10
SMILES	Cy5 interf NS3h	NS3h inh CB
COc1ccc(N=Cc2ccc(O)c(OC)c2)cc1	0.8*	11
CC(C)C(=O)Nc1ccc(Br)cc1C(=O)O	0.97	-2
Cc1cc(Nc2cccc(O)c2)n2ncnc2n1	0.69*	9
Cc1ccc(S(=O)(=O)C(CC(=O)c2ccc(Cl)cc2)c2ccccc2)cc1 (stereo unspecified)	0.98	2
Cc1ccc(NC(=O)CN(c2ccc(F)cc2)S(=O)(=O)c2ccccc2)cc1C	0.95	12
CC(Cc1ccccc1)N=C1NS(=O)(=O)c2cc([N+](=O)[O-])ccc21 (stereo unspecified)	1	1
CN1C(=O)C(=Cc2ccc(-c3ccc(Cl)c(C(=O)O)c3)o2)C(=O)N(C)C1=O	1.1	23
Cc1cc(C=C2C(=O)NC(=O)NC2=O)c(C)n1-c1ccc(Cl)cc1	1.1	-6
CCOc1cccc(C(=O)Nc2nc3ccc(C)cc3s2)c1	0.69*	0
O=[N+]([O-])c1cccc(C(=S)N2CCOCC2)c1	1	3
O=C(/C=C/c1ccc(-c2cccc([N+](=O)[O-])c2)o1)c1cc2ccccc2o1	0.99	3
O=C(O)CCC(=O)Nc1cccc(Oc2ccc3c(c2)C(=O)N(c2cccc(NC(=O)CCC(=O)O)c2)C3=O)c1	1	14
Cc1ccc(S(=O)(=O)OCP(=O)(c2ccccc2)c2ccccc2)cc1	0.77*	9
COc1ccc(Oc2ccc(N)cc2)cc1	0.92	-12
COC(=O)c1cccc(-c2ccc(/C=C3/C(=O)NN(c4cccc(Cl)c4)C3=O)o2)c1	0.77*	12
O=C(/C=C/c1ccccc1)C1=C(O)C(=O)N(c2ccccc2)C1c1cccc([N+](=O)[O-])c1 (stereo unspecified)	0.88	6
CC(=O)N1C(=O)/C(=C/C(=O)c2ccccc2)c2ccccc21	0.79*	9
COc1ccc(OC)c(Cn2c(O)c(C=C3C=CC=N3)c(=O)[nH]c2=O)c1	0.88	17
CCc1ccc(CN2CCN(Cc3cc(OC)ccc3O)CC2)cc1	1	7
CN(Cc1ccccc1)C(=O)c1nn2c(C(F)(F)F)cc(-c3ccccc3)nc2c1Cl	0.61*	8
CCOc1cc(C=O)cc(I)c1OCc1ccccc1Cl	0.64*	9
O=C(CCCN1C(=O)c2ccccc2C1=O)Nc1ccccc1C(=O)N1CCCCC1	0.86	-6
O=C(NCC(c1ccccc1)c1ccccc1)Nc1cccc(Cl)c1	1	3
O=C(Nc1c(C(=O)N2CCC(Cc3ccccc3)CC2)cnn1-c1ccccc1)c1cccc(F)c1	1	6
O=C(Nc1ccccc1)Nc1nnc(SCc2ccccc2F)s1	1.2*	-4
SMILES	Cy5 interf NS3h	NS3h inh CB
O=C1/C(=C/c2ccc([N+](=O)[O-])cc2)NC(=S)N1c1ccccc1	0.89	8
Cc1ccc(C2CC(C(F)(F)F)n3nc(C(=O)N4CCN(c5ccc(F)cc5)CC4)cc3N2)cc1 (stereo unspecified)	0.92	6
COc1ccccc1C(=O)Nc1ccc(Br)cc1	0.91	0
CCOc1ccc(S(=O)(=O)n2ccnc2C(C)C)c2ccccc12	0.92	5
COC(=O)c1cc2nc(-c3ccc(Br)cc3)cc(C(F)(F)F)n2n1	0.99	5
O=[N+]([O-])c1ccccc1NC(=NS(=O)(=O)c1ccc(Cl)cc1)c1ccccc1	0.69*	20
CCOC(=O)C1=C(O)/C(=C\c2cccc3ccccc23)N=C1C	0.88	11
COc1ccc(CN2CCN(S(=O)(=O)c3ccc(C)cc3)CC2)cc1OCc1ccccc1	0.74*	10
O=C(CSc1nc2ccccc2s1)OCC(=O)c1ccccc1	1.1	-7
CC(C)CN1C(=O)/C(=C/c2cccc([N+](=O)[O-])c2)SC1=S	1	2
COc1ccc(N(CC(=O)Nc2ccc3ccccc3c2)S(=O)(=O)c2ccc(C)cc2)c(OC)c1	1.1	10
O=C(Nc1ccccc1)Nc1ncccn1	0.78*	12
C=CCOc1c(I)cc(C=C2C(=O)NC(=S)NC2=O)cc1OCC	0.71*	22
CCOc1ccccc1NC(=O)c1c(NC(=O)C(C)(C)C)sc2c1CCCCC2	1.1	0
COc1ccc(C=C2C(=O)c3ccccc3C2=O)c(OC)c1	0.95	6
Cn1c(-c2ccc(-c3nc4cnccc4n3C)cc2)nc2cnccc21	1.2*	-2
COC(=O)c1ccc(C(=O)OC)c(NC(=O)Cc2ccccc2[N+](=O)[O-])c1	0.78*	10
O=C1N/C(=N/N=C\c2ccccc2)S/C1=C\c1ccccc1	1.1	-14
